Assay results published in PubChem BioAssay (NCATS).
A number with no mark means an inactive call. Inconclusive results are not listed. Activity calls are given as the source filed them. Unless noted, the call rests on the fitted dose curve; in most records, active means well fitted curve in either direction with a large enough effect (not every such curve was filed as active); inconclusive means small, poorly fitted or top-dose-only effect, or another doubt; inactive means flat fitted curve, though single readings scatter.

Experiments:
[1] = target: Lysosomal acid glucosylceramidase (Homo sapiens) (UniProt P04062); assay: Glucocerebrosidase-p2 (AID 348; in the data active means potency below about 10 µM; further: potency means the concentration at half of the fitted maximal effect); conditions: purified GBA, blue fluorogenic substrate, 40 min
Sequence of Lysosomal acid glucosylceramidase (Homo sapiens) (P04062 whole entry, looked up): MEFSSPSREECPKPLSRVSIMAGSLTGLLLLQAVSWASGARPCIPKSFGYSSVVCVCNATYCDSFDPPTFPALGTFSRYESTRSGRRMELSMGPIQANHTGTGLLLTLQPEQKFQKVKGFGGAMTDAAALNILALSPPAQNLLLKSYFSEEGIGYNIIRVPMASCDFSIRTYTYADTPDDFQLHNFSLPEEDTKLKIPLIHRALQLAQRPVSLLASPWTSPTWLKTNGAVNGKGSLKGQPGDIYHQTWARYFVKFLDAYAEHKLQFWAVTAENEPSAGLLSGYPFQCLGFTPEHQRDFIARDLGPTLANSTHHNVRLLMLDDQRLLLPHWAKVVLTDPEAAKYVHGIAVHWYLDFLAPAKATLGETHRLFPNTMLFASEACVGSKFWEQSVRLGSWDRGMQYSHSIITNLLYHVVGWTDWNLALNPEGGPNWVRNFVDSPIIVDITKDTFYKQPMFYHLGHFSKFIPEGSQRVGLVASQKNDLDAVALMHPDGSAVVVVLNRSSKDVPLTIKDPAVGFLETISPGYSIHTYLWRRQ
Procedure, shortened: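 Normal human glucocerebrosidase (0.2 nM) with blue fluorogenic substrate (80 uM final) in citrate/phosphate pH 5.9 with 10mM sodium taurocholate, 0.01% tween-20; 40 min RT, NaOH/glycine stop; fluorescence Ex 365/Em 440; AC50 from a titration from 0.6 nM upwards.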

[2] = AP1 Signaling Pathway (AID 357); conditions: ME-180 AP-1-bla reporter, EGF-induced, beta-lactamase ratio, 5 h; at 7.69 µM (top of the series) unless noted;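 further: ME-180 reporter cells stimulated with EGF at its EC50 level; on the % scale 0 is the no-effect control and ±100 the full control effect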
Procedure, shortened: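 Beta-lactamase reporter under AP-1 response element, ME-180 background. Stimulus: EC50 EGF. Compound exposure 5 h, 37 °C. Detection: CCF4, 2.5 h RT, 460/530 nm. Values: AC50 from titration.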

[3] = target: Cytochrome P450 1A2 (Homo sapiens) (UniProt P05177); assay: p450-cyp1a2 (AID 410; calls by dose curve; further: potency means the concentration at half of the fitted maximal effect;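 on activity change, negative = inhibition: -100% = full effect of reference inhibitor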); conditions: recombinant CYP1A2, luciferin-ME demethylation, luminescence; series mostly up to 57 µM
Sequence of Cytochrome P450 1A2 (Homo sapiens) (P05177 whole entry, looked up): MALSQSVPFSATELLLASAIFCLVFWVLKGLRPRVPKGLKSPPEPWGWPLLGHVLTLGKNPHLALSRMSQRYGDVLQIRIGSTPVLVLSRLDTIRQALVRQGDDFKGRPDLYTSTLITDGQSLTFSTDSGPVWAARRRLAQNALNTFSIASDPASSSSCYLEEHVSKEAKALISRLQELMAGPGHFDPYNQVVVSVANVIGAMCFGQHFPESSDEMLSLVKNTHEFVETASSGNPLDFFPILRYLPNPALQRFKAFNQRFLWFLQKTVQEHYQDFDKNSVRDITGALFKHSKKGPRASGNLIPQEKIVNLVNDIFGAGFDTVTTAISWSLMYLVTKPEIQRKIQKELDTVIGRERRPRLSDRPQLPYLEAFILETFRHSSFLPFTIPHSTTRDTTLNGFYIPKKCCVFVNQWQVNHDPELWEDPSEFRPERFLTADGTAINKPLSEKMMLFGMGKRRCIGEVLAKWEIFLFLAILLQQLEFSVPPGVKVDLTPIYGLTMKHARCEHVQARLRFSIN
Procedure, shortened: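 Read-out is luminescence from luciferin produced by CYP1A2 demethylation of Luciferin-ME (100uM, at Km). Detection reagent stopped the 60 min NADPH-dependent reaction; signals were normalized to 57 uM furafylline.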

[4] = NFAT Signaling Pathway (AID 444); conditions: Jurkat NFAT-bla M1, carbachol, beta-lactamase ratio, 5 h; at 7.69 µM (top of the series) unless noted;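 further: carbachol stimulus at about its EC50 of 1 µM final; on the % scale 0 is the no-effect control and ±100 the full control effect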
Procedure, shortened: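 Jurkat cells carrying an NFAT-driven β-lactamase reporter and co-transfected muscarinic M1 receptor were treated with compound plus carbachol (1 uM final, an EC50 level) for 5 h at 37 °C. CCF4 loading followed for 1 h at RT; 460/530 nm ratio gave %activity.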

[5] = target: Glucocorticoid receptor (Homo sapiens) (UniProt P04150); assay: GR-EFC Redistribution (AID 451; calls by dose curve; further: potency means the concentration at half of the fitted maximal effect); conditions: CHO-K1 GR-EFC translocation, beta-gal luminescence, 2 h
Sequence of Glucocorticoid receptor (Homo sapiens) (P04150 whole entry, looked up, the tested form may be a part): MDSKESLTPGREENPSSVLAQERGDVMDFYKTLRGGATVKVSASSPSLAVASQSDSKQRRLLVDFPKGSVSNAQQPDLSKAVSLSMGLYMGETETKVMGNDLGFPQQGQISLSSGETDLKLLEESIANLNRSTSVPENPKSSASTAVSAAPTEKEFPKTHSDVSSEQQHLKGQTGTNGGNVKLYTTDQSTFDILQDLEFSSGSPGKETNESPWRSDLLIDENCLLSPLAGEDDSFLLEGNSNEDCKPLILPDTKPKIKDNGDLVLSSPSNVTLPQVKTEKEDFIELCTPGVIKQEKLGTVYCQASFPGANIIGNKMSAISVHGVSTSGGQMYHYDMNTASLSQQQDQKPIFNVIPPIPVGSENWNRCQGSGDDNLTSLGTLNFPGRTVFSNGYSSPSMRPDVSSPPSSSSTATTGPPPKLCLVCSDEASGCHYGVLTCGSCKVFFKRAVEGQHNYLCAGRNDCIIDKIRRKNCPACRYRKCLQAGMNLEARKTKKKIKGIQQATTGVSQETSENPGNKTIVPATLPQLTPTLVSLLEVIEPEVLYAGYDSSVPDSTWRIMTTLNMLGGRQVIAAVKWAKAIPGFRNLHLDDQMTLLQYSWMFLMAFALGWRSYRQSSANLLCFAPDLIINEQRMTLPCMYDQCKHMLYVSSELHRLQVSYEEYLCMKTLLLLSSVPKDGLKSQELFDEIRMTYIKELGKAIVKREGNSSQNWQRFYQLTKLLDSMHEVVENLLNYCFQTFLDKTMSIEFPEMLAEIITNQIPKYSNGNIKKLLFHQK
Procedure, shortened: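 CHO-K1 cells stably expressing nuclear-localized β-gal enzyme acceptor and GR fused C-terminally to the enzyme donor fragment; ligand-driven nuclear translocation restores β-gal by complementation. Compounds titrated up to 46 uM final, 2 h at 37 °C; luminescence read.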

[6] = target: Mitogen-activated protein kinase 10 (Mus musculus) (UniProt Q61831); assay: JNK3 AlphaScreen Assay (AID 530); conditions: JNK3 lysate, c-Jun phosphorylation; series mostly up to 57.1 µM;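 further: kinase came from lysate of stimulated human HepG2 cells; signal reports phosphorylation of biotinylated GST-cJun 1-79 at Ser73 with 10 µM ATP; on the % scale 0 is the no-effect control and ±100 the full control effect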
Procedure, shortened: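 Biotinylated GST-cJun(1-79) served as substrate for JNK3 in HepG2 lysates stimulated with IL-1beta and TNF-alpha. ATP was 10 uM final, pH 7.6. Ser73 phosphorylation was quantified by AlphaScreen (680 nm excitation).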

[7] = target: 3',5'-cyclic-AMP phosphodiesterase 4B (Homo sapiens) (UniProt Q07343); assay: qHTS Assay for Inhibitors of PDE-IV (AID 607; active means well fitted activation curve with a large enough effect in the main read-out, with a control signal flat, not every such curve was filed as active; further: % of control where 0% means no effect); conditions: HEK293 ACTOne CNG channel cells, membrane potential fluorescence; series mostly up to 22.9 µM
Sequence of 3',5'-cyclic-AMP phosphodiesterase 4B (Homo sapiens) (Q07343 whole entry, looked up): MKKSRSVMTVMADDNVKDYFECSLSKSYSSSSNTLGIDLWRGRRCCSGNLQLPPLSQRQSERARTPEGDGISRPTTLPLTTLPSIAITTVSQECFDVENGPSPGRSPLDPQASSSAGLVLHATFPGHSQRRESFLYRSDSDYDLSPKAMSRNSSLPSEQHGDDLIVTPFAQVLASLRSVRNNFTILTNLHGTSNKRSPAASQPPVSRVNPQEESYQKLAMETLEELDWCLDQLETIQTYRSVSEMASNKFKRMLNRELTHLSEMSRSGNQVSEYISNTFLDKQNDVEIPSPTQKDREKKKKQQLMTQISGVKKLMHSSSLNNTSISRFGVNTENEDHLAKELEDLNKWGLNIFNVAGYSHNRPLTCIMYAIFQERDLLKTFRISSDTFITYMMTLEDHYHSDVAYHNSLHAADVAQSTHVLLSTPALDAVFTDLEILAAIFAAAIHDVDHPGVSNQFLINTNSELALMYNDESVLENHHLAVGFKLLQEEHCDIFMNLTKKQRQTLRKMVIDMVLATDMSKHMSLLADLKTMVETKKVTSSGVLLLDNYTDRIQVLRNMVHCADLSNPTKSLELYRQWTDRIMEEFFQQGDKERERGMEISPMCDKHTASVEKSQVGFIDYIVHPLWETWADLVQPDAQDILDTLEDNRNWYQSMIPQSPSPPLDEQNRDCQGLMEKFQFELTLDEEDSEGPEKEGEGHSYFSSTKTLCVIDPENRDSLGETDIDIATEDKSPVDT
Procedure, shortened: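 ACTOne HEK293 cells carry a modified cAMP-gated CNG channel and express endogenous PDE4; plated 1000 cells/well, compounds up to 22.9 uM final. Membrane-potential dye fluorescence (ex 535/em 590) was read; parental cells received 10 uM forskolin + 100 uM RO 20-1724.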

[8] = Primary qHTS for small molecule stabilizers of the endoplasmic reticulum resident proteome: Secreted ER Calcium Modulated Protein (SERCaMP) assay (AID 1508630; active means well fitted curve in the direction sought with a large enough effect; an effect the other way counts as inactive or inconclusive; further: on the % scale 0 is the no-effect control and ±100 the full control effect); conditions: SH-SY5Y GLuc-SERCaMP (Gaussia luciferase released on ER calcium loss) secretion, thapsigargin, luminescence; series mostly up to 38.4 µM
Procedure, shortened: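 The SH-SY5Y reporter protocol was run at 3 concentrations up to 38.3 uM (primary) or 11 concentrations (follow-up): 16 h compound, 100 nM thapsigargin for 4 h, then extracellular luciferase luminescence.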

[9] = Stat Signaling Pathway (AID 446); conditions: ME-180 (cervical carcinoma) SIE beta-lactamase reporter, IL-6 stimulated, 5 h; at 7.69 µM (top of the series) unless noted
Procedure, shortened: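 Compound effects on IL-6-induced STAT reporter activity were measured in ME-180 cells. After overnight culture, cells were co-treated with 40 pM IL-6 for 5 hrs before beta-lactamase substrate loading at room temperature.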

[10] = target: Glucocorticoid receptor (Homo sapiens) (UniProt P04150); assay: GR-GFP Redistribution (AID 450;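 active means compounds whose dose series gives a full or clear partial fitted curve of increased nuclear translocation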; further: potency means the concentration at half of the fitted maximal effect); conditions: U2OS GR-GFP nuclear translocation, laser cytometry, 2 h
[11] = target: Cytochrome P450 2C9 (Homo sapiens) (UniProt P11712); assay: qHTS Assay for Inhibitors and Substrates of Cytochrome P450 2C9 (AID 883; active means well fitted curve in the direction sought with a large enough effect; an effect the other way counts as inactive or inconclusive; further: nearly all actives have a fitted effect of over 60% in size; further: potency means the concentration at half of the fitted maximal effect); conditions: recombinant CYP2C9, luciferin-H luminescence, 60 min; series mostly up to 57.1 µM
Sequence of Cytochrome P450 2C9 (Homo sapiens) (P11712 whole entry, looked up): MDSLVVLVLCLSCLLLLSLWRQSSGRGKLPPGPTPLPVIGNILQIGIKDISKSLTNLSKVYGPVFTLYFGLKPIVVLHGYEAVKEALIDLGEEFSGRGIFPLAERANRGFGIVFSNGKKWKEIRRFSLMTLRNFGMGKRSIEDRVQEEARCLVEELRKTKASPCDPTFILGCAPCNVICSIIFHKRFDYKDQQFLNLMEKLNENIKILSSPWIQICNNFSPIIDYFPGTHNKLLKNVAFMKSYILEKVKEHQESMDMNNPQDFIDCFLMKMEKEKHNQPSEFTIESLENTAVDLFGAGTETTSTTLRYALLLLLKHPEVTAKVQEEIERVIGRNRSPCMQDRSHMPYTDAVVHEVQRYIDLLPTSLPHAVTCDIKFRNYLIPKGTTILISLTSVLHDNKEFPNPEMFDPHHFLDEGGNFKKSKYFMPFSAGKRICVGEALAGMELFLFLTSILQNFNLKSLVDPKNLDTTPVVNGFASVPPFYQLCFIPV
Procedure, shortened: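 CYP2C9 deoxyluciferin hydroxylation, 37C, 60 min with NADPH regeneration; 10nM enzyme, 100uM Luciferin-H (KM). Glo detection reagent stopped reaction; luminescence normalized to sulphaphenazole (57uM) full inhibition.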

[12] = target: Cytochrome P450 3A4 (Homo sapiens) (UniProt P08684); assay: qHTS Assay for Inhibitors and Substrates of Cytochrome P450 3A4 (AID 884; active means well fitted curve in the direction sought with a large enough effect; an effect the other way counts as inactive or inconclusive; further: nearly all actives have a fitted effect of over 50% in size; further: potency means the concentration at half of the fitted maximal effect); conditions: recombinant CYP3A4, Luciferin-PPXE luminescence; series mostly up to 57.1 µM
Sequence of Cytochrome P450 3A4 (Homo sapiens) (P08684 whole entry, looked up): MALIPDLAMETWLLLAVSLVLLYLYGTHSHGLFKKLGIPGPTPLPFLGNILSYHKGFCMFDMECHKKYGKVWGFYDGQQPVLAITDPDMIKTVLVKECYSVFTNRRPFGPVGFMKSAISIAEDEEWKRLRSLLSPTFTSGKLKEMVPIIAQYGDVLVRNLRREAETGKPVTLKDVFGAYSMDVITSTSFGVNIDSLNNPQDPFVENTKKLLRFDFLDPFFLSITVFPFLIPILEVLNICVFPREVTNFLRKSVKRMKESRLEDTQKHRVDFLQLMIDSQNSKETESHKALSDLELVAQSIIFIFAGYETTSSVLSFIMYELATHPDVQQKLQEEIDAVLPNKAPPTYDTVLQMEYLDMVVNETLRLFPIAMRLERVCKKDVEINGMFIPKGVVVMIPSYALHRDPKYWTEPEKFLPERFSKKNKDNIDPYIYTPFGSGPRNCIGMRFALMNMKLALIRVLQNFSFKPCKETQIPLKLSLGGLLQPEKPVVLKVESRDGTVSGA
Procedure, shortened: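 Luminescent readout of luciferin produced by CYP3A4 (20 nM) dealkylation of Luciferin-PPXE, 25 uM (its KM). NADPH-driven reaction ran 60 min at RT after 10 min compound preincubation; data scaled to 57 uM ketoconazole as 100% inhibition.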

[13] = target: Cytochrome P450 3A4 (Homo sapiens) (UniProt P08684); assay: qHTS Assay for Activators of Cytochrome P450 3A4 (AID 885; active means well fitted curve in the direction sought with a large enough effect; an effect the other way counts as inactive or inconclusive; further: nearly all actives have a fitted effect of over 65% in size); conditions: recombinant CYP3A4, Luciferin-PPXE luminescence, 60 min; series mostly up to 57.1 µM
Procedure, shortened: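 CYP3A4 activity: Luciferin-PPXE O-dealkylation, 25uM substrate, 200mM KPO4, RT throughout. Read-out is luciferase luminescence; higher values reflect activation.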

[14] = target: Cytochrome P450 2C19 (Homo sapiens) (UniProt P33261); assay: qHTS Assay for Inhibitors and Substrates of Cytochrome P450 2C19 (AID 899; active means well fitted curve in the direction sought with a large enough effect; an effect the other way counts as inactive or inconclusive; further: nearly all actives have a fitted effect of over 60% in size; further: potency means the concentration at half of the fitted maximal effect); conditions: recombinant CYP2C19, luciferin-H EGE luminescence; series mostly up to 57.1 µM
Sequence of Cytochrome P450 2C19 (Homo sapiens) (P33261 whole entry, looked up): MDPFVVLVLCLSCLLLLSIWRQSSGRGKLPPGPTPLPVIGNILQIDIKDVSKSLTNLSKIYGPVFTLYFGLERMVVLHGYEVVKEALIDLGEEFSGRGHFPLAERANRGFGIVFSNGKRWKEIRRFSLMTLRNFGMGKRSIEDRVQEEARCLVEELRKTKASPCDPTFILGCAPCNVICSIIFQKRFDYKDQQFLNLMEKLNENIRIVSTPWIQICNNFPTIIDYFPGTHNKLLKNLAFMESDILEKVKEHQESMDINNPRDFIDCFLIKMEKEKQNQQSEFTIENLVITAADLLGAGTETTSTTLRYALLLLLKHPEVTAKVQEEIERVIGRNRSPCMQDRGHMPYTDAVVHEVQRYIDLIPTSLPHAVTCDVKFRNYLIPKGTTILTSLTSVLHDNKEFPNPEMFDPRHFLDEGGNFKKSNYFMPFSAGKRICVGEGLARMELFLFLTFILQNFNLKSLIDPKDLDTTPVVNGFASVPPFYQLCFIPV
Procedure, shortened: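 In 50mM KPO4, the reaction held 5nM enzyme and KM-level (10uM) Luciferin-H EGE; it ran 60 min at 37C after NADPH regeneration and a 10 min compound preincubation. Luminescence values were scaled to 57uM ketoconazole as complete inhibition.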

[15] = target: Cytochrome P450 2D6 (Homo sapiens) (UniProt P10635); assay: qHTS Assay for Inhibitors and Substrates of Cytochrome P450 2D6 (AID 891; active means well fitted curve in the direction sought with a large enough effect; an effect the other way counts as inactive or inconclusive;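 further: luciferin methyl ether substrate demethylated by CYP2D6 with NADPH regeneration; on the % scale 0 is the no-effect control and ±100 the full control effect; nearly all actives have a fitted effect of over 60% in size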); conditions: recombinant CYP2D6, luciferin-ME EGE luminescence; series mostly up to 57.1 µM
Sequence of Cytochrome P450 2D6 (Homo sapiens) (P10635 whole entry, looked up): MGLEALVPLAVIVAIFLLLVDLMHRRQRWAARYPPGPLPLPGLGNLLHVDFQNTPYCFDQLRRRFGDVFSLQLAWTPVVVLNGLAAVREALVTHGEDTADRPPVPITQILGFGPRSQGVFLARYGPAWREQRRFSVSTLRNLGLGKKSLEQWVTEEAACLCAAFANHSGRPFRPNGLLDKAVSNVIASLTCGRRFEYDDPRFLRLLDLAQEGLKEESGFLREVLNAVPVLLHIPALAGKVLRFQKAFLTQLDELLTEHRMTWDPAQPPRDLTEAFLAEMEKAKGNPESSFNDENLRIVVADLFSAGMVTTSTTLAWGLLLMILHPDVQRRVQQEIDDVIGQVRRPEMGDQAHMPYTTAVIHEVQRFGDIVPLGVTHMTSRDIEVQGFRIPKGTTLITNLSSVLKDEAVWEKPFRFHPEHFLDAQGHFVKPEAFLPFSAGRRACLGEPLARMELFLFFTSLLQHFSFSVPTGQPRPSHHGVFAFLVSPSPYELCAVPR
Procedure, shortened: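 Luminescent read-out of luciferin formed by 5 nM human CYP2D6 demethylating 30 uM Luciferin-ME EGE (Km level) over 60 min at room temperature after NADPH regeneration addition. Data normalized to full inhibition by 1.43 uM quinidine.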

Row | SMILES | Potency [1] [µM] | activity change, negative = inhibition [2] [%] | Potency [3] | activity change, negative = inhibition [4] [%] | Potency [5] [µM] | Potency [6] | Potency [7] | outcome [8] | activity, negative = inhibition [9] [%] | Potency [10] [µM] | Potency [11] | Potency [12] | Potency [13] | Potency [14] | Potency [15]
1 | CC(C)NC(=O)N1CC[C@@]2(CCCN(C(=O)c3cccc(F)c3)C2)C1 | > 11.4 | -5.48 | inactive | 10.1 | > 46 | inactive | inactive | inactive | – | – | – | – | – | – | –
2 | COc1ccccc1CCn1c(=O)c(-c2ccc(Cl)cc2)nc2cncnc21 | > 11.4 | 10.2 | 0.631 µM (active) | – | > 46 | inactive | inactive | inactive | 6.76 | > 9.22 | 3.98 µM (active) | 3.98 µM (active) | inactive | 0.398 µM (active) | –
3 | O=C(c1csnn1)N1CCC2(CC1)CCN(c1ccccn1)CC2 | > 11.4 | 15.4 | 25.1 µM (active) | – | > 46 | inactive | inactive | inactive | 4.86 | – | – | – | – | – | –
4 | CC(=O)N1CCC2(CCCN(Cc3nccs3)C2)CC1 | > 11.4 | 3.8 | inactive | -6.07 | > 46 | inactive | inactive | inactive | 6.5 | – | – | – | inactive | 5.01 µM (active) | –
5 | COCC(=O)N1CCC2(CCCN(c3cccc(-c4ccccc4)c3)C2)CC1 | > 11.4 | -22.8 | 15.8 µM (active) | 17 | > 46 | inactive | – | inactive | -10.6 | – | – | – | inactive | – | –
6 | O=C(Nc1cccc(F)c1)N1CC[C@@]2(CCCN(C(=O)c3cnccn3)C2)C1 | > 11.4 | 4.63 | inactive | 12.9 | > 46 | inactive | – | inactive | 2.65 | – | – | – | inactive | – | –
7 | O=C(c1cccc(F)c1)N1CCC2(CCCN(c3ccc(-c4ccccc4)cc3)C2)CC1 | > 11.4 | 6.64 | 15.8 µM (active) | -3.55 | > 46 | inactive | – | inactive | 1.09 | – | – | – | inactive | – | –
8 | Cn1cccc1C(=O)N1CCC2(CC1)CCN(c1cccc(-c3ccccc3)c1)CC2 | > 11.4 | -12.9 | 20 µM (active) | 16.5 | > 46 | – | inactive | inactive | -8.63 | – | – | – | – | – | –
9 | CCNc1ncc2nc(-c3ccc(OC)cc3)c(=O)n(-c3ccc(OC)cc3)c2n1 | > 11.4 | -16 | inactive | -5.13 | > 46 | inactive | – | inactive | – | > 9.22 | – | – | inactive | – | –
10 | O=c1c(-c2cccc(Cl)c2)nc2cncnc2n1Cc1ccccc1Cl | > 11.4 | 15.6 | 2 µM (active) | – | > 46 | inactive | – | inactive | -2.1 | > 9.22 | 3.98 µM (active) | – | inactive | 5.01 µM (active) | –
11 | O=C(c1cnccn1)N1CCC2(CC1)CN(c1cccc(-c3ccccc3)c1)C2 | > 11.4 | -8.05 | 15.8 µM (active) | -5.73 | > 46 | – | inactive | inactive | – | – | – | – | inactive | – | –
12 | N#Cc1cccc(-c2nc3cnc(N4CCNCC4)nc3n(C3CC3)c2=O)c1 | > 11.4 | 13.2 | 5.01 µM (active) | 26.2 | > 46 | inactive | inactive | inactive | – | > 9.22 | 0.631 µM (active) | – | inactive | – | –
13 | O=c1c(-c2ccc(F)c(F)c2)nc2cncnc2n1-c1ccccc1 | > 11.4 | -19.9 | 12.6 µM (active) | 3.06 | > 46 | inactive | – | inactive | – | > 9.22 | – | – | inactive | – | –
14 | N#Cc1cccc(NC(=O)N2CC[C@@]3(CCCN(C(=O)c4cc(C(F)(F)F)cc(C(F)(F)F)c4)C3)C2)c1 | > 11.4 | 3.48 | inactive | 5.16 | > 46 | inactive | – | inactive | -10.2 | – | inactive | inactive | – | inactive | inactive
15 | Cn1cccc1C(=O)N1CCC2(CCCN(c3ccc(-c4ccccc4)cc3)C2)CC1 | > 11.4 | 15.7 | 15.8 µM (active) | -14.9 | > 46 | – | inactive | inactive | 3.39 | – | – | – | – | – | –
